# Vif imaging: HIV Vif inhibition; HEK293T cells, Vif self-association by quenched fluorescence, imaging, 24 h; inhibition, % at 7.49 µM; 340,000 compounds, 0.35% hits; AID 602346; in the data active = inhibition above about 50%, passing the limit was not always enough; inconclusive = no clear call, values can overlap the other calls; inactive = below about 31%
# Wnt act: activators of Wnt/beta-catenin signaling. Wnt/beta-catenin reporter cell assay, activator, plate reader. activation, % at 9.35 µM. 300,000 compounds, 1.2% hits. AID 743398; in the data active = activation above about 30%, passing the limit was not always enough; inconclusive = no clear call, values can overlap the other calls;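 note: 0% = neutral control wells and 100% = positive control wells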
# MITF act: MITF TRPM1 promoter activation in melanoma cells; SK-MEL-5 TRPM1-promoter luciferase, 24 h; % of positive control, neutral wells = 0; activation, % at 12.5 µM; 300,000 compounds, 0.75% hits; AID 588334;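 active = mean activation of at least 80% with every replicate also reaching 80%; inconclusive = mean reaches 80% but some replicate falls short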;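 note: 0% = neutral control wells and 100% = parthenolide positive control wells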
# Glyco luc inh: N-linked glycosylation inhibition; AID 588692; reporter increase, % at 12.5 µM; D54 ERlucT glycosylation luciferase reporter, 24 h; percent of 100 nM tunicamycin response; 360,000 compounds, 0.23% hits;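 active = mean luciferase reporter signal, scaled so untreated is 0 and the glycosylation-blocking control 100, at or above a set limit in every replicate; inconclusive = mean reaches the limit but not every replicate does; inactive = mean below the limit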;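 note: luciferase carries N-glycosylation sites so blocking glycosylation raises the light; 0% = median of neutral control wells and 100% = median of 100 nM tunicamycin wells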
# PfHsp90 set2: growth inhibition of yeast expressing Plasmodium Hsp90 | S. cerevisiae expressing PfHsp90, BacTiter-Glo ATP, 48 h; yeast lacking PDR1 and PDR3 efflux regulators | 310,000 compounds, 0.32% hits | inhibition, % at 9.4 µM;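 active = every replicate shows inhibition above about 80%, whatever the replicate mean, limit read from the data; inconclusive = mean inhibition reaches the set limit but some replicate falls short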;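 note: 0% = DMSO neutral controls and 100% = 20 µM radicicol positive controls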
# esBAF inh: SWI/SNF esBAF complex inhibition | mouse ES cells, Bmi1-luciferase knock-in reporter, 24 h; 100% = twice the neutral-well signal | reporter increase, % at 12.5 µM | 350,000 compounds, 2% hits | AID 602393; in the data active = activation above about 40%; inconclusive = no clear call, values can overlap the other calls;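 note: 0% = median of the plate's neutral control wells and 100% = double that signal; a rise in the Bmi1 reporter signal indicates esBAF inhibition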
# * marks the source's active call; other numbers are inactive results; ? = inconclusive; · = not tested or not shown. In the library only some 3% were active in any assay of this set; here they are far more common.
SMILES,Vif imaging,Wnt act,MITF act,Glyco luc inh,PfHsp90 set2,esBAF inh
CCCCCCOc1ccc(N2C(=O)CC(N3CCC(C(=O)OCC)CC3)C2=O)cc1 (stereo not drawn),·,·,-1,2,106*,-3
CCCc1nnc(SCC(=O)Nc2cc(C)on2)n1CCOC,15,-1,-8,2,20,-1
Oc1[nH]c2ccccc2c1N=Nc1ccccc1Cl,-6,-2,24,0,-52,·
CCC(=O)N(C)C[C@@H]1Oc2cc(C3=CCCC3)ccc2S(=O)(=O)N([C@H](C)CO)C[C@@H]1C,·,·,·,·,·,-2
C[C@H](O)C#Cc1ccc2c(c1)O[C@@H](CN(C)C(=O)C1CCC1)[C@@H](C)CN([C@H](C)CO)S2(=O)=O,·,·,·,·,·,-14
C/C(=N\Nc1nc2ccccc2s1)c1ccc(Br)s1,0,-4,-4,10,115*,·
CCCc1nc2ccccc2c(C(=O)OCC(=O)N2CCc3ccccc32)c1CC,-5,-2,0,-1,9,·
Cc1c(C(=O)NCc2cccnc2)sc2nc(-c3ccc(F)cc3)cn12,-4,0,·,0,-9,66*
O=C(CC(C(=O)O)c1c[nH]c2ccccc12)c1ccccc1 (stereo not drawn),0,4,1,1,-44,27*
Clc1cccc2sc(-c3nnc(-c4ccccc4)o3)c(Cl)c12,19,·,35,0,-3,44*
COc1ccc(C(=O)/C=C/c2cc(C(=O)O)cc3c2OCOC3)c(O)c1,6,0,-6,1,8,59*
CC1=NN(C(N)=S)C(=O)C1N=Nc1ccccc1Cl (stereo not drawn),-12,2,8,1,-22,11
CCOC(=O)/C=C1\SCC(=O)N1CC(=O)Nc1ccc2c(c1)CCC2,-4,43*,-9,-2,20,1
Cc1cc(NC(=O)CN2C(=O)/C(=C/c3cccc(Br)c3)SC2=S)no1,-2,1,2,0,-25,·
C[C@H](CO)N1C[C@H](C)[C@@H](CN(C)C(=O)Nc2ccccc2F)Oc2ncc(-c3ccc(F)cc3)cc2C1=O,·,·,·,·,·,-8
COc1ccc(-c2cnc3c(-c4ccc(F)cc4)cnn3c2N)cc1,2,43*,59,-4,3,?
COc1ccc(-c2cn3c(C)c(C(=O)NCCN4CCOCC4)sc3n2)cc1,-5,·,·,-2,24,56*
CC(C)NC(=O)c1ccc2c3n(nc2c1)-c1ccccc1CO3,·,18,-13,-15,26,-45
CC(=O)Nc1cccc(OCCCNC(=O)c2ccc(C(C)(C)C)cc2)c1,26,31*,·,3,·,-2
Cc1cc(C)cc(NC(=O)N2CCc3ccccc3C2)c1,-6,12,75,-1,1,45*
Cc1ccc(-c2nnn(CC(=O)N(CC(=O)NCC3CCCO3)c3ccc(F)c(Cl)c3)n2)o1 (stereo not drawn),8,·,1,-2,-19,·
Cc1ccc(/C=C2\SC(=S)N(CCC(=O)N3CCCCC3)C2=O)cc1,-4,0,-7,18,31,0
C/C(CC(=O)NC1CCCCC1)=N\NC(=O)c1ccccn1,0,-5,-3,0,-2,·
Cc1c(C(=O)NCCCN2CCOCC2)sc2nc(-c3ccc(F)cc3)cn12,-6,·,24,-2,2,16
CC1(S(=O)(=O)O)CC(=O)c2ccccc2C1=O (stereo not drawn),174*,5,-41,2,-13,2
SMILES,Vif imaging,Wnt act,MITF act,Glyco luc inh,PfHsp90 set2,esBAF inh
COc1ccc(C2=Nn3c(nnc3-c3ccccc3OC)SC2)cc1OC,55*,·,·,11,6,-7
CCC(C)C(=O)Nc1nnc(-c2cccs2)s1 (stereo not drawn),8,34*,·,3,22,?
CN(C)CCNc1ccc(CO)c2oc3ccc(O)cc3c(=O)c12,1,5,·,-5,-11,·
Cc1cc(C)nc(Nc2nc(C(N)CCc3ccccc3)cs2)n1 (stereo not drawn),17,1,·,1,·,4
COc1ccc2nc(/N=C(\N)NC(=O)C(C)(C)C)nc(C)c2c1,·,·,78,2,-11,48*
Cc1ccc2nc(N/C(=N/S(=O)(=O)c3ccc(F)cc3)c3ccccc3)sc2c1,-6,2,25,1,14,·
CC(C)c1cccc(-c2ccc3c(c2)S(=O)(=O)c2cccc(C(=O)NCc4ccccc4Cl)c2C3=O)c1,-4,·,-80,197*,-2,-7
O=C(CSc1nnnn1-c1ccc2c(c1)OCO2)NCc1cccs1,-2,-1,6,1,0,7
Cn1c(Cn2c(=O)sc3ccccc32)nnc1SCc1ccccc1F,0,1,·,-7,·,-2
O=C(NCc1ccncc1)c1cccc(S(=O)(=O)N2CCc3ccccc32)c1,1,-2,-26,-2,·,-29
Cc1cc2ncn(C(=O)c3ccc4c(c3)OCO4)c2cc1C,6,-2,11,-1,6,13
C=C(C)CN(CC)C(=O)CCc1nnc(CCCc2ccccc2)o1,-3,13,55,-1,18,·
CCOc1ccc(Nc2nc(-c3cccnc3)cs2)cc1,-2,14,·,-2,-15,50*
O=C(COc1ccccc1)n1nc(-c2ccc(Cl)cc2)nc1NCc1ccco1,-5,·,·,16,-22,66*
Cc1cc(-c2cccs2)c(C#N)c(=S)[nH]1,-3,3,·,4,-12,·
Cc1ccn2cc(-c3ccc4c(c3)NC(=O)CO4)nc2c1,17,16,103*,-5,-13,·
N/C(=N\OC(=O)c1ccccc1Cl)c1cccnc1,-11,·,31,-6,-11,22
COc1cc2c(cc1OC)C(c1ccccc1)N(C(=O)c1cccc(S(C)(=O)=O)c1)CC2 (stereo not drawn),16,-1,-14,67*,3,-9
O=C(COc1ccccc1[N+](=O)[O-])Nc1ccc2c(c1)CCC2,-7,29,111*,0,·,79*
C[C@@H]1CCCCO[C@H](CN(C)Cc2ccncc2)[C@H](C)CN([C@@H](C)CO)C(=O)c2cc(NC(=O)CCC(F)(F)F)ccc2O1,·,·,·,·,·,1
CCCOc1ccc2c(C)c(CC(=O)OC)c(=O)oc2c1,-10,·,125*,2,-19,68*
CC(=O)c1ccc(N2CCN(C(=O)c3ccc(Cn4c(=S)[nH]c5ccc(N6CCOCC6)cc5c4=O)cc3)CC2)cc1,-12,4,14,-4,0,61*
CN(C)/C(=N\S(=O)(=O)c1ccccc1)c1ccc(F)cc1,0,1,-11,0,-19,-2
Cc1ccc(NC(=O)c2cc(=O)c3ccccc3o2)cc1,-4,?,41,0,-1,56*
COc1ccc(CCNC(=O)COC(=O)/C=C/c2ccc3c(c2)OCO3)cc1,?,-3,14,1,-10,47*
